The source of these data is PubChem BioAssay (NCI).

A short description of test [1]: NCI Yeast Anticancer Drug Screen. Data for the rad50 strain (AID 155).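 Also: 0% = growth of vehicle-only cultures of the same strain.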 Particulars: S. cerevisiae rad50 strain growth inhibition, stronger effect = higher value. The method in brief:
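Inhibition values express reduced yeast growth in compound-treated cultures relative to vehicle-treated controls.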

Test [2] can be described thus: NCI Yeast Anticancer Drug Screen. Data for the mec2-1 strain (AID 157). As to conditions: S. cerevisiae mec2-1 strain, stronger effect = higher value. The procedure, abridged:
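Test agents were screened against the mec2-1 yeast strain, with defined DNA repair or cell cycle alteration. Growth was scored as inhibition against vehicle-only controls.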

A short description of test [3]: NCI Yeast Anticancer Drug Screen. Data for the sgs1 mgt1 strain (AID 161).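 Also: 0% = growth of cultures given vehicle only.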 Particulars: S. cerevisiae sgs1 mgt1 strain, stronger effect = higher value. The method in brief:
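Genetically altered yeast, compound exposure, growth inhibition relative to vehicle.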

The nature of test [4]: NCI Yeast Anticancer Drug Screen. Data for the cln2 rad14 strain (AID 165).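 Also: 0% = growth equal to vehicle treated cultures.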 Particulars: S. cerevisiae cln2 rad14 strain, stronger effect = higher value. The procedure, abridged:
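Growth of compound-exposed yeast (cln2 rad14 genotype) measured and expressed as inhibition relative to vehicle.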

A short description of test [5]: NCI Yeast Anticancer Drug Screen. Data for the bub3 strain (AID 167). As to conditions: S. cerevisiae bub3 mutant strain, stronger effect = higher value. The procedure, abridged: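 Steps: expose the mutant yeast strain to compound; grow alongside vehicle-treated cultures; measure growth; express inhibition against the vehicle cultures.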
The nature of test [6]: NCI Yeast Anticancer Drug Screen. Data for the mlh1 rad18 strain (AID 175). Particulars: S. cerevisiae mlh1 rad18 strain growth inhibition, stronger effect = higher value. The method in brief:
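In this whole-cell yeast screen, a strain with altered DNA damage repair is challenged with compound, and its growth is measured against matched vehicle-treated controls.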

The mark [7] stands for this setting: at 5.0 µM (retest, dose inferred, filed as 0.5).
[8] abbreviates: at 50.0 µM (retest, dose inferred, filed as 5.0).

“And” between values parts separate entries of the source, which are not always exact repeats. Identical values can stand only once. Compounds without any hit were thinned out: in the full panel of roughly 79,000, 15% have a hit. The source holds several records for some structures; these can differ, active in one and inactive in another. The source made the active and inactive calls. Rule as the data show it: active = growth inhibition above about 70%; inactive = the rest.

For `O=C(CON1C(=O)c2ccccc2C1=O)c1ccccc1`, the growth inhibition was -3% (inactive) in test [1] (setting [7]); 19% (inactive) in test [1] (setting [8]); 91.2% (active) in test [1] (at 50.0 µM); 8% (inactive) in test [2] (setting [7]); 29% (inactive) in test [2] (setting [8]); 52% (inactive) in test [2] (at 50.0 µM). Also, the growth inhibition was 6% (inactive) in test [3] (setting [7]); 21% (inactive) in test [3] (setting [8]); 55.1% (inactive) in test [3] (at 50.0 µM); -5% (inactive) in test [4] (setting [7]); -8% (inactive) in test [4] (setting [8]); -3.15% (inactive) in test [4] (at 50.0 µM). For the same compound, the growth inhibition is -7% (inactive) in test [5] (setting [7]); 32% (inactive) in test [5] (setting [8]); 80.5% (active) in test [5] (at 50.0 µM); -16% (inactive) in test [6] (setting [7]); 18% (inactive) in test [6] (setting [8]); 76.2% (active) in test [6] (at 50.0 µM).

As for `O=C1c2ccccc2C(=O)c2cc(S(=O)(=O)O)ccc21`, the growth inhibition was 3% (inactive) in test [1] (setting [7]); 27% (inactive) in test [1] (setting [8]); 73% (active) and 25.7% (inactive) in test [1] (at 50.0 µM); 1% (inactive) in test [2] (setting [7]); 26% (inactive) in test [2] (setting [8]); 36.2% (inactive) and 36.1% (inactive) in test [2] (at 50.0 µM). The growth inhibition was 6% (inactive) in test [3] (setting [7]); 42% (inactive) in test [3] (setting [8]); 67.7% (inactive) and 37% (inactive) in test [3] (at 50.0 µM); 6% (inactive) in test [4] (setting [7]); 30% (inactive) in test [4] (setting [8]); -26.8% (inactive) and 9.95% (inactive) in test [4] (at 50.0 µM). Further, the growth inhibition in test [5] (setting [7]) is 0% (inactive); in test [5] (setting [8]), 22% (inactive); in test [5] (at 50.0 µM), 67.3% (inactive) and 44.7% (inactive); in test [6] (setting [7]), 7% (inactive); in test [6] (setting [8]), 41% (inactive); in test [6] (at 50.0 µM) it was 77.7% (active) and 19.6% (inactive).

Take `CCOc1ccc(NC(=O)C(=O)NO)cc1`: the growth inhibition in test [1] (setting [7]) is 7% (inactive); in test [1] (setting [8]), 73% (active); in test [1] (at 50.0 µM) it was 83% (active); in test [2] (setting [7]), -25% (inactive); in test [2] (setting [8]) it was 59% (inactive); in test [2] (at 50.0 µM), 71.8% (active). For the same compound, the growth inhibition was 10% (inactive) in test [3] (setting [7]); 67% (inactive) in test [3] (setting [8]); 74% (active) in test [3] (at 50.0 µM); 6% (inactive) in test [4] (setting [7]); 26% (inactive) in test [4] (setting [8]); 52% (inactive) in test [4] (at 50.0 µM). The growth inhibition in test [5] (setting [7]) is -8% (inactive); in test [5] (setting [8]), 85% (active); in test [5] (at 50.0 µM), 79.5% (active); in test [6] (setting [7]), -14% (inactive); in test [6] (setting [8]), 87% (active); in test [6] (at 50.0 µM), 79.7% (active).

For the compound `CC(=O)OC(c1ccccc1)c1ccc(Cl)cc1` (stereo unspecified), the growth inhibition is 3% (inactive) in test [1] (setting [7]); 0% (inactive) in test [1] (setting [8]); -11% (inactive) in test [1] (at 50.0 µM); 7% (inactive) in test [2] (setting [7]); 6% (inactive) in test [2] (setting [8]); 42.2% (inactive) in test [2] (at 50.0 µM). Further, the growth inhibition in test [3] (setting [7]) was 4% (inactive); in test [3] (setting [8]), 8% (inactive); in test [3] (at 50.0 µM), -0.4% (inactive); in test [4] (setting [7]), 4% (inactive); in test [4] (setting [8]), -14% (inactive); in test [4] (at 50.0 µM), -1.9% (inactive). The growth inhibition was 6% (inactive) in test [5] (setting [7]); 8% (inactive) in test [5] (setting [8]); -5.65% (inactive) in test [5] (at 50.0 µM); 1% (inactive) in test [6] (setting [7]); -1% (inactive) in test [6] (setting [8]); 2.9% (inactive) in test [6] (at 50.0 µM).

`Nc1cc(Cl)c(S(=O)(=O)O)cc1Cl`: the growth inhibition was 67% (inactive) in test [1] (setting [7]); 98% (active) in test [1] (setting [8]); -16.2% (inactive) and 35.6% (inactive) in test [1] (at 50.0 µM); 18% (inactive) in test [2] (setting [7]); 98% (active) in test [2] (setting [8]); -1.25% (inactive) and -2.55% (inactive) in test [2] (at 50.0 µM). Moreover, the growth inhibition in test [3] (setting [7]) is 9% (inactive); in test [3] (setting [8]), 96% (active); in test [3] (at 50.0 µM) it was -1.55% (inactive) and -2.6% (inactive); in test [4] (setting [7]) it was -7% (inactive); in test [4] (setting [8]), 96% (active); in test [4] (at 50.0 µM) it was -14% (inactive) and 39.3% (inactive). For the same compound, the growth inhibition in test [5] (setting [7]) is 12% (inactive); in test [5] (setting [8]), 98% (active); in test [5] (at 50.0 µM) it was -6.55% (inactive) and 1.75% (inactive); in test [6] (setting [7]), 28% (inactive); in test [6] (setting [8]) it was 98% (active); in test [6] (at 50.0 µM), 5.2% (inactive) and 30.6% (inactive).

For the compound `ON=C(Cc1ccccc1)Cc1ccccc1`, the growth inhibition is 7% (inactive) in test [1] (setting [7]); -7% (inactive) in test [1] (setting [8]); 20.4% (inactive) and 1.3% (inactive) in test [1] (at 50.0 µM); -4% (inactive) in test [2] (setting [7]); -8% (inactive) in test [2] (setting [8]); 5.7% (inactive) and -6.9% (inactive) in test [2] (at 50.0 µM). In addition, the growth inhibition is 1% (inactive) in test [3] (setting [7]); 34% (inactive) in test [3] (setting [8]); 23.2% (inactive) and 82.5% (active) in test [3] (at 50.0 µM); 2% (inactive) in test [4] (setting [7]); -8% (inactive) in test [4] (setting [8]); 46.2% (inactive) and -4.6% (inactive) in test [4] (at 50.0 µM). The growth inhibition was -83% (inactive) in test [5] (setting [7]); -3% (inactive) in test [5] (setting [8]); -2.8% (inactive) and 17.2% (inactive) in test [5] (at 50.0 µM); 1% (inactive) in test [6] (setting [7]); 9% (inactive) in test [6] (setting [8]); 61.8% (inactive) and 27.9% (inactive) in test [6] (at 50.0 µM).

Regarding `N#Cc1c(-c2ccccc2)cc(-c2ccccc2)n(C2OC(CO)C(O)C(O)C2O)c1=S` (stereo unspecified), the growth inhibition is -4% (inactive) and 0% (inactive) in test [1] (setting [7]); 4% (inactive) and -12% (inactive) in test [1] (setting [8]); 93% (active) and 32.5% (inactive) in test [1] (at 50.0 µM); -7% (inactive) and -4% (inactive) in test [2] (setting [7]); -19% (inactive) and -15% (inactive) in test [2] (setting [8]); 40.9% (inactive) and -23.4% (inactive) in test [2] (at 50.0 µM). For the same compound, the growth inhibition in test [3] (setting [7]) is -14% (inactive) and 4% (inactive); in test [3] (setting [8]), 10% (inactive) and 8% (inactive); in test [3] (at 50.0 µM), 4% (inactive) and -26.1% (inactive); in test [4] (setting [7]), 10% (inactive) and -1% (inactive); in test [4] (setting [8]), 22% (inactive) and 18% (inactive); in test [4] (at 50.0 µM), -35% (inactive) and -38.9% (inactive). The growth inhibition was -1% (inactive) and 10% (inactive) in test [5] (setting [7]); 11% (inactive) and 4% (inactive) in test [5] (setting [8]); 53.6% (inactive) and -49.4% (inactive) in test [5] (at 50.0 µM); 9% (inactive) and 1% (inactive) in test [6] (setting [7]); 8% (inactive) and -7% (inactive) in test [6] (setting [8]); 60.5% (inactive) and 1% (inactive) in test [6] (at 50.0 µM).
